Compound activity as filed in PubChem BioAssay.
p53 reactivator – mutant p53 re-activation in reporter cells; 320,000 tested, 0.063% active; H1299 p53-A138V BP100-luciferase reporter, luminescence, 24 h; Potency, µM (top dose mostly 92.2 µM), for the others: at the highest dose activity change, positive = activation, actives largely listed as activators; note: potency is the fitted concentration of half-maximal effect; % of control where 0% means no effect; nearly all actives have a fitted effect of over 45% in size
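H1299 (p53-null), stable ts p53-A138V + BP100-Luc; 1000 cells/well, Opti-MEM/10% FBS; cpd 4 pt, 1:5; 24 h, 37 deg C, 5% CO2; detection reagent 10 min RT; luminescence.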
CtBP-E1A blk – CtBP/E1A binding inhibition | AlphaScreen GST-E1A/His-CtBP binding, 1536-well; hits give low values | activity change, % (concentration not given with the values) | 340,000 tested, 0.49% active | AID 651724; in the data active = activity change below about -65%; inconclusive = mostly about -30% to -63%; note: % is set by controls: 0 for no effect and ±100 for the full control effect
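AlphaScreen with 125 nM GST-E1A and 125 nM His-CtBP (5X stocks) in Tris pH 8.0, 300 mM NaCl, BSA, Tween 20, TCEP. Compounds preincubated 2 h at 37 deg C, then glutathione donor/nickel acceptor beads added for 1 h at 37 deg C in dark.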
VP16 counter – counter-screen for ROR gamma inhibitors: Gal4-VP16 reporter. 310,000 tested, 3.5% active. Drosophila S2 Gal4-VP16 UAS-luciferase, luminescence, 20 h. AID 2546. Potency, µM (highest dose often 53.6 µM), without a hit: at the top dose activity, negative = inhibition, usual class: inhibitors;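 note: Gal4-VP16 expression switched on by copper sulfate through the metallothionein promoter; potency is the fitted concentration of half-maximal effect; % is set by controls: 0 for no effect and ±100 for the full control effect; nearly all actives have a fitted effect of over 50% in size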
RORgamma inh – ROR gamma (mouse) transcription inhibition. Drosophila S2 Gal4-RORgamma UAS-luciferase reporter, 20 h. Potency, µM (highest dose often 53.6 µM), for inactives: top-dose activity change, negative = inhibition, most hits filed as inhibitors. 310,000 tested, 5.4% active. AID 2551; note: potency is the fitted concentration of half-maximal effect; % is set by controls: 0 for no effect and ±100 for the full control effect; nearly all actives have a fitted effect of over 60% in size
Target sequence (P51450 whole entry, looked up, the tested form may be a part): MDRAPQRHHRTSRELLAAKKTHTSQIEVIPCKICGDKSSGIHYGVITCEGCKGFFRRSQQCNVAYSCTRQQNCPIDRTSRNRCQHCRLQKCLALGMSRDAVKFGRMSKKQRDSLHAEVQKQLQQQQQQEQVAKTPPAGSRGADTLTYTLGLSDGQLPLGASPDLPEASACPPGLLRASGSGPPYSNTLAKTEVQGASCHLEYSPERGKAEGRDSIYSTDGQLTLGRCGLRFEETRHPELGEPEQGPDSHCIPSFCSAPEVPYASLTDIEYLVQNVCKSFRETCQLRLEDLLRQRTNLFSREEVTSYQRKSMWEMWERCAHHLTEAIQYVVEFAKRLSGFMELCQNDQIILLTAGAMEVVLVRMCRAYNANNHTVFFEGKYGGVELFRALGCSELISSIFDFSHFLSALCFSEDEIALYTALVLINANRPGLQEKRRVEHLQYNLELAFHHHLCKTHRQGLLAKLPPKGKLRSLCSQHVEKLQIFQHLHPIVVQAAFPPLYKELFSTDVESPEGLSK
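A Gal4/UAS one-hybrid system in insect cells: metallothionein-promoter Gal4–ROR gamma fusion plus Photinus luciferase reporter. Copper sulfate 700 uM final, 20 hr ambient incubation, luminescent detection after 10 min with reagent.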
Six1-Eya2 inh – Six1/Eya2 interaction inhibition | activity change, % (no concentration beside the values) | Q15475+O00167 | AlphaScreen GST-Six1/His-Eya2 binding, biochemical; hits give low values | 360,000 tested, 0.56% active; in the data active = activity change below about -65%; inconclusive = mostly about -30% to -63%; note: % is set by controls: 0 for no effect and ±100 for the full control effect
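Homogeneous AlphaScreen proximity assay pairing GST-Six1 with His-tagged Eya2 (added as 5X mix: 250 nM and 500 nM) in 50 mM Tris pH 8.0, 300 mM NaCl, 1 mM TCEP. Glutathione donor and nickel acceptor beads; 1 h, 37 °C, dark.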
* = called active by the depositor; ? = inconclusive; / = no result shown; [ ] = remark or other dose. Shown are actives, neighbours in structure and some others; about 5.4% of the full set was active somewhere. Unless noted, calls come from the whole dose curve; as a rule, active = well fitted curve in the direction sought with a large enough effect; inconclusive = small, poorly fitted or top-dose-only effect, or another doubt; inactive = no such curve, though single readings can be large; an effect the other way counts as inactive or inconclusive.

SMILES	p53 reactivator	CtBP-E1A blk	VP16 counter	RORgamma inh	Six1-Eya2 inh
CC(=O)OC1COC(n2c(O)c(N=NC(N)=S)c3ccccc32)C(OC(C)=O)C1OC(C)=O (stereo unspecified)	-7%	-4	10µM*	6.3µM*	-9
Cc1ccc(C(=O)Nc2ncc([N+](=O)[O-])s2)cc1	/	12	2µM*	0.89µM*	-6
c1ccc(Nc2ccccn2)nc1	12%	?	6%	-3%	-8
COc1ccc(Cc2nc3ccc(C(=O)N(C)C(C)c4ccon4)cc3o2)cc1 (stereo unspecified)	9%	4	0%	?	11
O=C(CCc1ccccc1)Nc1ccc2ccccc2n1	?	11	-13%	?	8
N#Cc1cnn(-c2nc3sc4c(c3c(=O)[nH]2)CCCC4)c1N	6%	-6	-14%[0.365 µM]	2.8µM*	1
COc1ccc(CNC(=O)CCC(=O)N2CCN(S(=O)(=O)c3ccc(Cl)cc3)CC2)cc1	-1%	/	5%	-8%	1
CCN(C(=O)COC(=O)c1cc(=O)[nH]c2ccccc12)C1CCS(=O)(=O)C1 (stereo unspecified)	-1%	-16	4%	0%	3
COc1cccc(/C=N/NC(=O)CCn2nnc3ccccc32)c1	-2%	0	-3%	?	-4
CN1CCN(c2nc(-c3ccoc3)nc3ccccc23)CC1	/	/	-6%	-35%	/
CCN(CC)c1ccc(N=Nc2nn(C)c(C)c2[N+](=O)[O-])cc1	?	?	?	5µM*	-67*
CC(C)C(=O)NC(=S)Nc1c(Cl)ccc2nsnc12	-2%	0	-2%	13µM*	2
O=C(CSCc1ccc(Cl)cc1)Nc1nccs1	-2%	6	0%	14µM*	1
COC(=O)c1cc2ccccc2oc1=O	10%	4	6%	-15%	7
Cc1ccc(C(=O)O/N=C(\N)c2ccccn2)cc1	-11%	4	13µM*	8.9µM*	5
CC(C)(C)C1CCc2[nH]c3ccccc3c(=O)c2C1 (stereo unspecified)	?	-1	-29%	?	-1
COc1ccc(NS(=O)(=O)c2cccc(NC(=O)C3=NN(c4ccccc4)C(=O)CC3)c2)cc1	9%	/	11µM*	?	-11
Cc1[nH]n(-c2ccccc2)c(=S)c1C=Nc1cccc([N+](=O)[O-])c1	-2%	0	7.1µM*	1.8µM*	1
CSc1ccc(/C=N/NC(=O)CNc2cccc3ccccc23)cc1	-13%	0	?	35µM*	-1
CCc1c(C)c(C#N)c2nc3ccccc3n2c1NCc1ccccn1	-4%	4	3%	-1%	1
Oc1c(Br)cc(Br)cc1C=Nc1ccc2c(c1)OCO2	4%	5	?	18µM*	1
CN(C)NC(=S)Nc1cccc(C(F)(F)F)c1	3%	1	5.6µM*	1µM*	7
O=C(O)c1ccc2c(c1Nc1ccccc1)C(=O)c1ccccc1C2=O	1%	?	-7%	12%	-66*
O=C(CNC(=O)c1ccccc1Cl)N/N=C/C=C/c1ccccc1	-2%	-4	-9%	-29%	-1
O=C(COc1ccc(Br)cc1Cl)NC(=S)Nc1ccccn1	?	-2	?	?	-1
SMILES	p53 reactivator	CtBP-E1A blk	VP16 counter	RORgamma inh	Six1-Eya2 inh
CC(C)OC(=O)CN1C(=O)S/C(=C/c2ccc(N3CCCCC3)o2)C1=O	-14%	10	13µM*	?	-6
C/C(=N\NC(=S)NCc1ccccc1)c1ccc(C)o1	14%	-26	7.1µM*	2.2µM*	-14
C/C(=N\NC(=O)Cc1ccc(Cl)cc1)c1ccccc1O	/	-3	0.32µM*	0.28µM*	-3
O=c1c(-c2ccccc2)nc2cnc(Oc3ccccc3)nc2n1Cc1cccs1	/	/	3%	4%	/
C/C=C/OC(=O)NC(c1ccccc1)[C@@]1(C(=O)OCC)CCCC1=O (stereo partly specified)	/	/	4%[10 µM]	1%[10 µM]	/
COc1ccccc1CC1S/C(=N/N=C/c2ccco2)NC1=O (stereo unspecified)	-1%	-5	7.1µM*	2.2µM*	-12
Cc1cccc(-c2[nH]c(C(C)(C)C)nc2-c2ccc3c(c2)OCO3)n1	/	/	7.1µM*	1.8µM*	/
O=c1[nH]cnc2c1ncn2C1OC(CO)CC1F (stereo unspecified)	/	12	/	/	6
Nn1cnnc1N/N=C/c1ccc(Cl)c([N+](=O)[O-])c1	-11%	?	?	?	-24
COc1ccc(CCNc2c(C)c(C)nc3ncnn23)cc1	-5%	-16	6.3µM*	-30%	-5
O=C(N/N=C/c1c(O)n(-c2ccccc2Cl)c(=O)c2ccccc12)c1cccnc1	6%	-5	-7%	13µM*	-17
CCN(CC)S(=O)(=O)c1cccc(C(=O)N/N=C/c2cccc(O)c2O)c1	?	-93*	-13%	1%	-87*
C(=C\c1ccccc1)/CN1CCN(C(c2cccc3ccccc23)c2nnnn2-c2ccc3c(c2)OCCO3)CC1 (stereo unspecified)	/	-28	/	/	-22
CCc1nnc(NC(=O)c2ccc(S(=O)(=O)N(C)Cc3ccccc3)cc2)o1	-1%	?	?	0.13µM*	-18
COc1cccc(NC(=O)[C@H](C)NC(=O)C2CCN(S(=O)(=O)c3ccc(C)cc3)CC2)c1	0%	5	0%	-2%	-3
Cc1cccc(/C(N)=N/OC(=O)Cc2ccccc2)c1	5%	69	0%	31%	51
Cc1ccc(NC(=S)Nc2cccc3cnccc23)cc1	12%	/	?	?	-8
CCn1cc(C(=O)NC(C)C23CC4CC(CC(C4)C2)C3)cn1 (stereo unspecified)	-8%	0	-9%	-4%	10
COc1ccc(CNC(=S)NC(C)CCc2ccccc2)cc1 (stereo unspecified)	23%	-4	14µM*	3.2µM*	-2
O=C(COC(=O)c1ccccc1O)Nc1cccc(S(=O)(=O)N2CCCC2)c1	0%	-10	/	/	-8
Cc1nn2c(NCCN3CCOCC3)c3c(nc2c1-c1ccccc1)CCCC3	-1%	11	3.5µM*	1.6µM*	0
CC1CCCCN1C(=O)NC12CC3CC(CC(C3)C1)C2 (stereo unspecified)	9%	14	2%	-4%	5
